Reference: article PMC4336329 (PLoS ONE, 2015)
Among all 310,000 compounds or so, about 14,000 (4.5%) showed an effect of 50% or more. Effects have a minus sign here. For the sample, strong results were picked, then their nearest neighbours and some compounds at random.

These compounds were tested against human ether-à-go-go-related gene (hERG) potassium channel (human, UniProt Q12809) (assay: primary screen, population patch clamp on CHO cells stably expressing hERG; higher = less effect of the substance).
Chain of human ether-à-go-go-related gene (hERG) potassium channel (Q12809 whole entry, looked up): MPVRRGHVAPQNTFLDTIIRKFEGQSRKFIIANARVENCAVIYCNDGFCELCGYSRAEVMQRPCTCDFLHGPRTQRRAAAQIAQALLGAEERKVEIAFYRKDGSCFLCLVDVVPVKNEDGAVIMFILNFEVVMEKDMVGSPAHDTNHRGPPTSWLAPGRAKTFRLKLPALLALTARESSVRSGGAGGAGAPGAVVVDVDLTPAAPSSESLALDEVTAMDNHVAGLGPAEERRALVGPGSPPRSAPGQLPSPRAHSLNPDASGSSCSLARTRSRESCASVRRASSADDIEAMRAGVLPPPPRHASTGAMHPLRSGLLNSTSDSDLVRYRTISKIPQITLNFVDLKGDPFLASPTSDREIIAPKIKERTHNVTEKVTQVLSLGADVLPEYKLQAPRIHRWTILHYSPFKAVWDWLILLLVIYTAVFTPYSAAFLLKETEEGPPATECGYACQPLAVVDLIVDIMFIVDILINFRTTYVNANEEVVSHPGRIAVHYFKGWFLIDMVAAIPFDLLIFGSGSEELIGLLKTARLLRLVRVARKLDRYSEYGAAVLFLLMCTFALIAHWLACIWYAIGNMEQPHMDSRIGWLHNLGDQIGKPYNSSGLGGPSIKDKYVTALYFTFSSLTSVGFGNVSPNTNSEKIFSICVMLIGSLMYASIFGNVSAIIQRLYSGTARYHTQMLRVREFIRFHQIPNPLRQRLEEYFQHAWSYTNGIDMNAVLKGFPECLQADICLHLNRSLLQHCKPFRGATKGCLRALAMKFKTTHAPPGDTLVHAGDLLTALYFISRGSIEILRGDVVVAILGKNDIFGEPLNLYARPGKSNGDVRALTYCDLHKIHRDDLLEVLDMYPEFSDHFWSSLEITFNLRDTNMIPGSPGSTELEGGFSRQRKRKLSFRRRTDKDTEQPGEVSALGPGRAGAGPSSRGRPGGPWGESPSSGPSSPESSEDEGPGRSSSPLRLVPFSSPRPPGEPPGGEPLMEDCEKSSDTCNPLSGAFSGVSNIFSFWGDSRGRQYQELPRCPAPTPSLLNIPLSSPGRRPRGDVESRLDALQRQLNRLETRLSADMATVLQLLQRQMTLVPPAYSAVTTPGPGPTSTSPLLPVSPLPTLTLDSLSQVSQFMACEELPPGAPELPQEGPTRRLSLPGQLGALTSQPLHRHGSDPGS
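Also: peak tail current of the secondary pulse compared with the same well before compound.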

SMILES | hERG current change (%, negative = inhibition) at 10uM [%]
COc1ccc(Cl)cc1NC(=O)COC(=O)CCCC1=NS(=O)(=O)c2ccccc2N1 | 21.4
O=C(NCCc1ccc(Cl)cc1)C1CCN(S(=O)(=O)N2CCCCC2)CC1 | -5.98
O=C(N/N=C/c1cc([N+](=O)[O-])ccc1O)C(O)(c1ccccc1)c1ccccc1 | 4.13
CCCCC(=O)Nc1ccc2c(c1)nc(CCN1CCN(c3ccccn3)CC1)n2C | -56.5
CCOC(=O)c1[nH]cnc1C(=O)N[C@@H](C)c1ccccc1 | -5.33
OC(COc1ccc(OCc2ccccc2)cc1)CN1CCCCC1 (centres unmarked) | -39.6
CC(=O)N1CCN(S(=O)(=O)c2cccc(C(=O)NCCC3=CCCCC3)c2)CC1 | -8.54
C=CCN(C(=O)c1ccc(Cl)cc1)c1ccccc1C(=O)NCC(=O)O | 21.1
CC12CCC(C(=O)NNC(=O)c3ccc(F)cc3)(OC1=O)C2(C)C (centres unmarked) | 24.6
O=[N+]([O-])c1ccc(N2CCCCC2)cc1N1CCOCC1 | -11.3
O=C1CCC(C(=O)N2CCN(c3ccccc3)CC2)CN1CC1CCCCC1 (centres unmarked) | -27.5
Cc1ccc(CNC(=O)C2CC3Cn4c(nc5cc(Cl)c(Cl)cc54)C3N2C)o1 (centres unmarked) | -58.5
CN1CCc2c(n(CC(O)CN3CCN(CCO)CC3)c3ccccc23)C1=O.Cl (centres unmarked) | 2.24
Cc1ccc(NC(=O)CCN2CCN(C/C=C/c3ccccc3)CC2)cc1C.Cl | -71.8
C[C@@H](CSc1ccccc1)CN1CC[C@H](NC(=O)OCc2ccccc2)CCC1=O | -44.2
CCN1CCN(C(=O)c2cc3c(s2)-c2c(C)cccc2OC3)CC1 | -17.8
CCOc1ccccc1NC(=O)NCc1ccccc1 | 0.101
CCCCCCN1CC(=O)N2[C@@H](Cc3c([nH]c4ccccc34)C2(C)C)C1=O | 13.9
CCN(CC)CCn1c2c(c(SCC(=O)Nc3nc4ccc(C)cc4s3)nc1=O)CCC2 | -30.4
Cc1cc2c3c(c1C)C(=O)C(=O)N3C(C)(C)CC2C (centres unmarked) | 6.5
CS(=O)(=O)Nc1ccc(S(=O)(=O)N2CCCC2)cc1 | 8.49
COc1ccc2c(c1)c(C(=O)CN1CCN(Cc3ccccc3)CC1)c(C)n2C | -29.8
O=C(CSc1nnc(CNC(=O)c2cccs2)o1)Nc1cccc(F)c1 | 4.85
CCc1ccccc1Nc1cc(C(=O)NCc2ccccn2)c2ccccc2n1 | -57.8

SMILES | hERG current change (%, negative = inhibition) at 10uM [%]
COc1ccc(C)c2sc(N(CCCN(C)C)C(=O)CS(=O)(=O)c3ccc(F)cc3)nc12.Cl | -60.3
CCN1CCN(c2ccc(S(=O)(=O)N3CCOCC3)cc2NC(=O)c2ccc(Cl)cc2Cl)CC1 | -38.4
CCc1nnc(NC(=O)CSc2nnc(CNc3cccc(Cl)c3)n2CC)s1 | -59.6
OCC1(CCOc2ccccc2)CCN(Cc2ccc(OC(F)F)cc2)CC1 | -79
CC(NC(=O)Cc1cccs1)c1ccccc1 (centres unmarked) | 24.5
Cc1ccc(CNC(=O)CCn2cc(-c3ccc(C)cc3)nc2-c2ccncc2)cc1 | -45.1
CCOc1ccc(CCN2C(=O)c3ccc(C(=O)O)cc3C2=O)cc1OCC | -3.15
COc1cccc(C2C(C(=O)Nc3ccc(C)cc3C)=C(C)Nc3ncnn32)c1OC (centres unmarked) | 7.02
COc1ccc(-c2csc(NC(=O)c3cccc(N4C(=O)CCC4=O)c3)n2)cc1OC | -1.68
CCOC(=O)C1(CCOC)CCN(Cc2nc(C(C)C)cs2)CC1 | 41
COc1ccc(Cn2c(C)nc3c(c(=O)c4ccccc4n3C)c2=O)cc1 | -44.5
CCCCC(=O)Nc1cc(N(C)C)nc2ccccc12 | -66.3
CC(C)N1CCC(N2CCN(C/C=C/c3ccccc3)CC2CCO)CC1 (centres unmarked) | -7.17
Cc1csc(NC(=O)CSc2nnc(-c3ccoc3C)o2)n1 | 4.99
COc1ccc(C(=O)NC(=S)Nc2ccc3[nH]c(=O)[nH]c3c2)c(OC)c1 | 5.35
CCN1CCN(C2=C(NS(=O)(=O)c3ccc(Br)cc3)C(=O)c3ccccc3C2=O)CC1 | -61.5
COC(=O)C1=C(C)N(Cc2cccnc2)C(=O)/C1=C\c1cccs1 | -89
CCOCCCNC(=O)c1ccc2c(c1)N(CC)C(=O)c1ccccc1S2=O (centres unmarked) | 16.2
CCOC(=O)c1oc2ccccc2c1NC(=O)c1cc(OC)cc(OC)c1 | 7.29
CCOc1ccc(N/C(SC)=C(/C#N)C(N)=O)cc1 | 4.98
CC1=CC(=O)OC1Cc1ccncc1 (centres unmarked) | 11.3
CCOC(=O)c1ccc(N=C(C)c2c(O)[nH]c(=O)[nH]c2=O)cc1 | 10.8
Cc1ccc(C(=O)c2c3ccc([N+](=O)[O-])cc3[n+]([O-])n2CCCC(N)=O)cc1 | -36.6
COc1ccccc1/C=C/C(=O)NC(=S)N(C)C1CCCCC1 | 1.35

SMILES | hERG current change (%, negative = inhibition) at 10uM [%]
CCOc1ccccc1CN1CCN(C2CCSCC2)CC1CCO (centres unmarked) | -25.9
CCOc1ccc(CN2CCN(Cc3cccc4c3OCO4)CC2CCO)cc1 (centres unmarked) | -77.4
CCOc1ccc(/C=N/Nc2nc(N3CCCC3)nc(N3CCCC3)n2)cc1OC | -12
COc1ccc(-c2noc(CCC(=O)NC3CCN(Cc4ccccc4)CC3)n2)cc1 | -45.7
Oc1c(-c2cc(-c3ccco3)[nH]n2)ccc2ccccc12 | 13.7
Cc1ccc(CN2CCN(Cc3cnc(C)s3)CC2CCO)o1 (centres unmarked) | -1.95
O=c1[nH]c(SCc2cccc(Cl)c2)nc2[nH]ncc12 | 12.6
Cc1ccc(S(=O)(=O)CCC(=O)OCC(=O)c2c(N)n(CC(C)C)c(=O)n(C)c2=O)cc1 | -27.9
C=C1Cn2c(nnc2-c2ccc(Cl)cc2)S1 | -27.4
COCCNC(=O)C(c1ccc(O)cc1)N(Cc1ccco1)C(=O)CCC(=O)Nc1ccccn1 (centres unmarked) | 23.8
COc1ccccc1OCC(=O)N1CCN(c2ccccc2OC)CC1 | 1.3
COc1ccc(OC)c(CN2CCN(C(=O)CNC(=O)c3cc(C)cc(C)c3)CC2)c1 | -42.7
Cn1c(C(=O)NCc2cccnc2)cc2sccc21 | -10.2
O=C(N/C(=C\c1ccc([N+](=O)[O-])cc1)C(=O)N1CCOCC1)c1cccc(Br)c1 | -74.2
CN1CCN(c2ccc([N+](=O)[O-])cc2C(=O)c2ccc(Br)cc2)CC1 | -69.5
COc1ccc(S(=O)(=O)NCC2CCCN(C(=O)CCSC)C2)cc1 (centres unmarked) | 18
COCCCC1CCN(Cc2cn[nH]c2-c2cc(OC)c(OC)c(OC)c2)CC1 | -61.8
NC(=O)c1ccsc1NC(=O)c1coc2ccccc2c1=O | -2.56
COc1ccc(CNC(=S)NCc2ccc(OC(C)C)cc2)cc1 | -3.86
O=C(CCC1CCCCC1)NNC(=O)c1cnccn1 | -4.92
CN(C)CCN(C(=O)c1cccc(N2C(=O)CCC2=O)c1)c1nc2ccc(Br)cc2s1.Cl | -48.7
COc1cc2c(cc1OC)CN(Cc1cc(=O)oc3cc(C)c(C)cc13)CC2 | -37.6
COc1ccc(C(=O)N2CCN(C(=O)c3ccc(-c4ccccc4)cc3)CC2)cc1OC | -43.6
COc1ccccc1C1CCN(Cc2ccccc2Cl)CC1 | -3.3

SMILES | hERG current change (%, negative = inhibition) at 10uM [%]
CNc1nc(-c2c(C)n(C)c3ccc(OC)cc23)cs1 | 19.2
O=C(O)c1ccc(/C=N/Nc2ncc(C(F)(F)F)cc2Cl)cc1 | 3.54
CCn1c(=O)c(C(=O)NCc2ccccc2)c(O)c2ccccc21 | 19.1
CCc1ccccc1S(=O)(=O)Cc1ccc(C(=O)NCC2CCCO2)o1 (centres unmarked) | -23
OCCCNc1ncnc2sc(-c3ccccc3)cc12 | 3.23
Cc1ccc(NC(=O)CSc2ccc(-c3ccco3)nn2)c(C)c1 | -24.4
O=c1cc(CN2CCN(S(=O)(=O)c3ccc4ccccc4c3)CC2)nc2sccn12 | -25.2
O=C(NCCN1CCOCC1)c1ccc(Cl)c(Cl)c1 | -2.39
Cc1ccc(NC(=O)CN(C)C(=O)C(C)OC(=O)CNC(=O)c2ccc(Cl)c([N+](=O)[O-])c2)cc1 (centres unmarked) | -43
CN(C)c1nc(N(C)C)nc(N(C#N)CCCl)n1 | 8.89
CC1CCN(C(=O)c2ccc([N+](=O)[O-])o2)CC1 | 4.53
Cc1cccc(NC(=O)c2cnn(-c3ccc(F)cc3)c2C2CCNCC2)c1C.Cl | -9.71
CN(c1ccccc1)C(c1ccc(F)cc1)c1nnnn1CC1CCCO1.Cl (centres unmarked) | -14.1
Cc1ccc(C(=O)NCC(=O)OCCCn2c(=O)[nH]c3ccccc32)cc1 | -14.8
Cc1cc(C)n2nc(SCC(=O)c3cc(C)n(-c4cc(C)on4)c3C)nc2n1 | -67.5
Cc1nnc(SCC(=O)N2c3ccccc3CC2C)s1 (centres unmarked) | -54.2
CC(Oc1ccccc1)C(=O)N1CCC2(CC1)CC(=O)c1ccccc1O2 (centres unmarked) | -65.7
Cc1ccccc1CC1(CO)CCCN(C(=O)c2cccc(Cl)c2)C1 (centres unmarked) | 1.01
Cl.O=C(c1ccccc1)C(CCC(CN1CCOCC1)C(=O)c1ccccc1)CN1CCOCC1 (centres unmarked) | -7.92
Cc1cc(C)nc(NS(=O)(=O)c2ccc(NC(=O)COc3ccccc3F)cc2)n1 | 4.9
Cc1ccc(C(=O)N/C(=C\c2ccco2)C(=O)N2CCOCC2)cc1C | 11
COc1cc(/C=N/NC(=O)COc2ccccc2[N+](=O)[O-])ccc1OC(=O)c1ccco1 | -1.29
COc1ccc(C2C(C#N)=C(N)Oc3n[nH]c(C)c32)cc1Cn1nnc2ccccc21 (centres unmarked) | -8.03
